Data from the supplement of paper PMC13380429.

Test system: Vero E6 infected with SARS-CoV-2
Test: inhibition of SARS-CoV-2 cytopathic effect; higher = more antiviral protection, active = above 15
Conditions: 48 h

Measured: inhibition of SARS-CoV-2 cytopathic effect

CN1CCN(CCCCN2C(=O)CN(/N=C/c3ccc(-c4ccc(Cl)cc4)o3)C2=O)CC1 [azimilide]
inactive: 1 nM 0.53% | 8.33 nM 0.51% | 100 nM 2.48% | 833.33 nM 0.41% | 10000 nM -1.08%

N=C(N)NCCC[C@@H](NC(=O)[C@@H]1CCCN1C(=O)[C@@H]1CSSCCC(=O)N[C@@H](Cc2ccc(O)cc2)C(=O)N[C@@H](Cc2ccccc2)C(=O)N[C@@H](CCC(N)=O)C(=O)N[C@@H](CC(N)=O)C(=O)N1)C(=O)NCC(N)=O [desmopressin-acetate]
inactive: 1 nM -0.33% | 8.33 nM -2.9% | 100 nM 0.69% | 833.33 nM 0.25% | 10000 nM 0.02%

Cn1ncnc1[C@H]1c2n[nH]c(=O)c3cc(F)cc(c23)N[C@@H]1c1ccc(F)cc1 [talazoparib]
inactive: 1 nM 0.71% | 8.33 nM 2.94% | 100 nM 2.17% | 833.33 nM -0.1% | 10000 nM -3.8%

C[C@@H]1CN(CCCn2c3ccccc3c3ccccc32)C[C@H](C)N1 [rimcazole]
active: 10000 nM 31.1%
inactive: 1 nM -0.92% | 8.33 nM -0.33% | 100 nM 0.18% | 833.33 nM -2.52%

CC(C)=CCC/C(C)=C/CC/C(C)=C/CSc1ccccc1C(=O)O [salirasib]
inactive: 1 nM 2.79% | 8.33 nM 2.19% | 100 nM 1.36% | 833.33 nM 6.06% | 10000 nM 0.01%

COc1ccccc1C(=O)Nc1cccc(NC(=O)c2cccc(C)c2)c1
inactive: 1 nM 1.89% | 8.33 nM 2.12% | 100 nM 2.82% | 833.33 nM 0.39% | 10000 nM 1.77%
